# Results from PubChem BioAssay AID485313 (National Center for Advancing Translational Sciences (NCATS), 2010).
# The whole screen tested about 320,000 compounds, of which about 7,600 (2.4%) were called active. Roughly 3% stayed inconclusive and do not appear here. The entries come from a sample that favours actives as a whole. A number with no mark means an inactive call. Calls come from the whole dose curve; as a rule, active = well fitted activation curve with a large enough effect; inconclusive = small, poorly fitted or top-dose-only effect; inactive = no such curve, though single readings can be large or run the other way.
# Experiment: qHTS Assay for NPC1 Promoter Activators; note: nearly all actives have a fitted effect of over 60% in size;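 for activation: reporter is driven by a mutant NPC1 promoter; % of control where 0% means no effect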
# Conditions: Huh7 NPC1 promoter luciferase reporter, 24 h; series mostly up to 9.22 µM; activation: at the top concentration
# Summary of the method: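 Stable NPC1-promoter luciferase Huh7 line; cpd (DMSO) 24 h, 37 °C, 5% CO2; Amplite luciferase reagent 10 min RT; luminescence readout. qHTS format.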
# Potency is the fitted concentration of half-maximal effect.
Structure (SMILES),activation [%],Potency
Cc1ccc(S(=O)(=O)N(Cc2ccc(Cl)cc2)c2ccccc2C(=O)NCc2cccnc2)cc1,-3.62,
Cc1ccc(/C=N/NC(=O)c2cc3ccccc3cc2O)o1,19.5,
O=C(c1ccc(F)cc1)N1CCC(n2nnc3ccccc32)CC1,,4.47 µM (active)
COc1ccc(C(=O)/C=C/Nc2ccccn2)cc1,,0.1 µM (active)
O=C(NNC(=O)c1cc2c(s1)CCCC2)c1ccccc1,21.2,
Cc1nn2c(=O)cc(COC(=O)c3ccc(NC(=O)C(C)(C)C)cc3)nc2s1,-1.52,
O=C(Nc1ccccn1)C1CCN(S(=O)(=O)c2ccc3c(c2)OCCO3)CC1,14.3,
COc1ccc(C(=O)Cc2cnn(-c3ccccc3)c2)c(O)c1,,2.51 µM (active)
CC(C)(C)C(=O)Nc1ccc(-c2cn3cccnc3n2)cc1,,3.16 µM (active)
COCCn1cnnc1SCC(=O)Nc1cccc(S(=O)(=O)N2CCCCC2)c1,-0.281,
CCOC(=O)c1c(NC(=O)/C=C/c2ccco2)sc(C)c1C,-4.42,
CC1CC(C)CN(C(=O)COC(=O)c2ccc3ncsc3c2)C1 (stereo unspecified),-0.452,
CCCCN(CC(=O)Nc1cccc(S(=O)(=O)N2CCCC2)c1)Cc1nc2ccccc2c(=O)[nH]1,-6.05,
O=C(C1CCC1)N1CCN(S(=O)(=O)c2ccc([N+](=O)[O-])cc2)CC1,-0.512,
CCSc1nnc(NC(=O)c2ccc(C)cc2)s1,,1.12 µM (active)
O=C(O)c1[nH]c2ccccc2c1C(c1cccc(O)c1)c1c(C(=O)O)[nH]c2ccccc12,-0.0937,
COc1cc([N+](=O)[O-])ccc1NC(=O)COC(=O)CCOc1ccc(C)cc1,-18.1,
COc1ccc(-c2nnc(SC(C)C(=O)NC3CC3)o2)cc1 (stereo unspecified),-0.432,
Cc1ccc(OCC(=O)Nc2nnc(-c3ccco3)s2)cc1,-2.26,
O=C(COC(=O)c1ccccc1)c1ccc2c(c1)OCCO2,,0.316 µM (active)
N#Cc1c(NC(=O)C2CC(Cl)=CCC2C(=O)O)sc2c1CCCCC2 (stereo unspecified),0.669,
Cc1ccc(-c2noc(CN3CCN(Cc4ccccc4)CC3)n2)cc1,-2.06,
CC1CCCN(c2ccc(C(=O)NCCc3ccccc3)cn2)C1 (stereo unspecified),,3.16 µM (active)
CCOC(=O)c1ccc(NC(=O)C2CC(=O)N(c3ccc4c(c3)OCCO4)C2)cc1 (stereo unspecified),0.343,

Structure (SMILES),activation [%],Potency
CCc1nc(SCC(=O)NNC(=O)c2ccc(C)cc2)c2ccccc2n1,1.99,
COc1ccc([C@H]2CC(=O)C=C(c3ccc(CO)cc3)C2)cc1,0.356,
CCOc1ccc(-n2c(SCC(N)=O)nnc2-c2ccco2)cc1,1.18,
COc1cc(/C=N/N2CCN(c3ccccc3)CC2)ccc1OC(C)=O,1.6,
COc1ccc(OCC(=O)Nc2nnc(-c3ccco3)s2)cc1,-6.29,
Cc1cc(C)c(CN2CCN(C(=O)Cn3ccc(NC(=O)OCc4ccccc4)nc3=O)CC2)c(C)c1,-15,
CC(=O)c1sc(NC(=O)CCN2C(=O)C3CC=CCC3C2=O)nc1-c1ccccc1 (stereo unspecified),1.1,
CCC(CC)c1nnc(NC(=O)/C=C/c2ccco2)s1,22.7,
COC(=O)CNS(=O)(=O)c1ccc(Cc2ccc(S(=O)(=O)NCC(=O)OC)cc2)cc1,,0.631 µM (active)
COc1ccc(C2(C)ON(c3ccccc3C(F)(F)F)C2=O)cc1 (stereo unspecified),-6.62,
CC(OC(=O)CN1C(=O)c2ccccc2C1=O)C(=O)c1ccccc1 (stereo unspecified),0.525,
C/C(=N\NS(=O)(=O)c1ccc(Br)cc1)c1cccs1,0.595,
N#CCC(=O)Nc1ccc(C(=O)OCC(=O)Nc2sc3c(c2C#N)CCCC3)cc1,-0.499,
CC(C)c1ccc(Nc2nnc(SCC(=O)c3nnc(-c4ccccc4)o3)s2)cc1,,3.98 µM (active)
COC(=O)C1=CO[C@@H](O[C@@H]2O[C@H](CO)[C@@H](O)[C@H](O)[C@H]2O)C2C1C[C@H](O)[C@@H]2C (stereo partly specified),-0.388,
C/C(=N\Nc1ccc(S(N)(=O)=O)cc1[N+](=O)[O-])c1cccs1,1.42,
COc1ccccc1N1CCN(CC(=O)Nc2ccnn2C2CCCC2)CC1,-1.78,
Cc1ccc(-n2cc3ccc([N+](=O)[O-])cc3n2)cc1,,0.794 µM (active)
Cc1cc(/C=C(/C#N)C(=O)Nc2ccc(Cl)cc2)c(C)n1-c1cccnc1,11.6,
O=C(Nc1nc2ccc([N+](=O)[O-])cc2s1)c1ccncc1,,1.41 µM (active)
CCCCn1nc(C(=O)Nc2cccc(C(=O)NC3CC3)c2)c2ccccc2c1=O,-1.73,
N#Cc1ccccc1S(=O)(=O)N1CCN(Cc2c(O)ccc3ccccc23)CC1,-0.384,
Cc1ccc(CNC(=O)CC(NC(=O)c2ccccc2)c2ccccc2)cc1 (stereo unspecified),-1.36,
Cc1ccc(OCC(=O)Nc2ccc(-c3nc4ncccc4o3)cc2)cc1,23.3,

Structure (SMILES),activation [%],Potency
COc1ccc(NC(=O)Nc2cccc3cccnc23)cc1,16.2,
COc1ccc(C(=O)COC(=O)c2ccc([N+](=O)[O-])s2)cc1OC,-2.25,
CC(=O)c1c(C)[nH]c(C(=O)OCC(=O)Nc2c(C)n(C)n(-c3ccccc3)c2=O)c1C,-0.0041,
O=C(Cn1cnc2c(cnn2-c2ccccc2)c1=O)NCc1ccccc1,0.0668,
COc1ccc(N=C(C)c2sc3ccccc3c2O)cc1,,0.708 µM (active)
CC(=O)Nc1ccc(NC(=S)NC(=O)/C=C/c2ccccc2)cc1,-7.81,
COC(=O)c1cccc(NC(=O)c2cccc(N3C(=O)CCC3=O)c2)c1,-0.0039,
C/C(=N\O)C1(C)N(O)C(C)(C)C(c2ccc(Br)cc2)=[N+]1[O-] (stereo unspecified),0.405,
Cc1ccc(C(=O)OCC(=O)Nc2ccc(Cl)cn2)cc1S(=O)(=O)N1CCOCC1,-2.74,
COc1ccccc1CC(=O)Nc1ccc(F)cc1F,1.66,
CCN(CC)S(=O)(=O)c1ccc(-c2cn3ccc(C)cc3n2)cc1,,1.26 µM (active)
O=C(COC(=O)c1ccc(O)cc1O)NNC(=O)c1cccs1,-3.96,
COc1ccc(CN2CCN(C(=O)c3cc(C4CC4)nn3-c3ccccc3)CC2)cc1F,1.51,
COc1cc(OC)cc(-c2nnc(N(C)C(=O)c3ccncc3)s2)c1,-5,
COc1ccc(-c2cn3ccsc3n2)cc1,,1.58 µM (active)
CCOCCn1[nH]c2ccccc2c1=O,8.92,
COC(=O)[C@]1(C)CCC[C@@]2(C)C3CC[C@]4(OC(C)=O)C[C@@]3(CCC21)CC4=NO (stereo partly specified),4.54,
Cc1nnc2n1N=C(c1ccccc1)CS2,-2.53,
C[C@H](NC(=O)c1[nH]cnc1C(=O)Nc1nccs1)c1ccccc1,-2.02,
CCCC(=O)N=c1sc2cccc(F)c2n1C,3.63,
O=C(NCC1CCCO1)c1ccc(S(=O)(=O)Nc2ccc(F)cc2)cc1 (stereo unspecified),2.02,
O=C(NCCCNC(=O)c1ccccc1Cl)c1cnccn1,-0.803,
S=C1NC(c2ccccc2)=NCN1c1ccc(Br)cc1,11.1,
